PostGolgi yeast – growth inhibition of a yeast mutant, post-Golgi transport screen. 98,000 compounds, 0.9% hits. post-Golgi transport phenotypic cell assay. inhibition, % at 10 µM. AID 739;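 also: yeast cells grown in 1536-well plates; yeast grown about 18 h at 30C before absorbance read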
PostGolgi ctrl – yeast control strain growth, post-Golgi counter-screen. AID 738. inhibition, % at 10 µM. 98,000 compounds, 5% hits. efflux-deficient yeast background strain, growth absorbance A615, 16 h
GALR2 antag – blocks the human galanin receptor 2; O43603; GALR2-expressing cells, antagonist mode; inhibition, % at 4 µM; 140,000 compounds, 0.39% hits; in the data active = inhibition above about 27%;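 also: cells stimulated with galanin 1-16 at roughly its EC80; 0% = agonist challenge control and 100% = basal control without agonist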
GALR2 ag – GALR2 (human) receptor agonism. 140,000 compounds, 0.48% hits. AID 803. GALR2-expressing cells, agonist activation read-out. activation, % (no concentration beside the values); in the data active = activation above about 5%, passing the limit was not always enough;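 also: 0% = vehicle buffer wells and 100% = reference agonist at full effect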
S1P2 agonist – activates the human S1P2 receptor. O95136. S1P2-expressing cell line, agonist reporter read-out. activation, % at 4.5 µM. 97,000 compounds, 0.46% hits; in the data active = activation above about 16%;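 also: 0% = vehicle low control and 100% = maximal reference agonist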
Target sequence (O95136 whole entry, looked up): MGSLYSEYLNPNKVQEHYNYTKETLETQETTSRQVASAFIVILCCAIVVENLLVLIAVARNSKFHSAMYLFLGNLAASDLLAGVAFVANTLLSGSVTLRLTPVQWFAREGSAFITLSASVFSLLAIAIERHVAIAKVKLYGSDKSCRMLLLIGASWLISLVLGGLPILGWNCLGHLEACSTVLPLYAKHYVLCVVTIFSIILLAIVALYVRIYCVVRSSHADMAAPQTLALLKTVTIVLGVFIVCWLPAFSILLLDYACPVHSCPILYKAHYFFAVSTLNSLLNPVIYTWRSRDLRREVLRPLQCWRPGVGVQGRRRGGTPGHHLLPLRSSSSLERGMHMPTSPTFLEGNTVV
S1P2 blocker – blocks the human S1P2 receptor | cell-based S1P2 antagonist assay, inhibition at 5 uM | inhibition, % at 5 µM | 97,000 compounds, 0.21% hits | AID 736; in the data active = inhibition above about 45%;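 also: CRE beta-lactamase reporter cells expressing human S1P2 stimulated with S1P; 0% = agonist at EC80 alone and 100% = agonist plus reference antagonist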
GALR2 ant conf – confirmation of human galanin receptor 2 (GALR2) antagonists. shares compounds with GALR2 antag. GALR2-expressing cells, antagonist mode, inhibition. inhibition, % at 4 µM. 480 compounds, 60% hits. AID 866; in the data active = inhibition above about 27%;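 also: cells stimulated with galanin at about its EC80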
BLA inhib ctr – inhibits beta-lactamase reporter in GALR2 antagonist counterscreen; shares compounds with GALR2 antag; CHO NFAT-BLA reporter, beta-lactamase FRET, thapsigargin-stimulated; inhibition, % at 4.2 µM; 480 compounds, 36% hits; AID 867;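 active = inhibition above the mean inhibition across tested compounds plus 3 SD, cut at about 27% in these data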;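 also: 0% = 500 nM thapsigargin stimulated wells and 100% = unstimulated BSA only wells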
* hit, by the source's call; nt = no result given. Only a selection was taken, and hits are over-represented in it overall. Rule as the data show it, unless noted: active = inhibition above about 30%; inactive = the rest.

SMILES | PostGolgi yeast | PostGolgi ctrl | GALR2 antag | GALR2 ag | S1P2 agonist | S1P2 blocker | GALR2 ant conf | BLA inhib ctr
O=C1NC(=O)C2(COC(c3cccnc3)OC2)S1 (configuration not stated) | nt | nt | 1.2 | 0.9 | nt | nt | nt | nt
Cc1nnc(SCC(=O)Nc2ccccc2C(=O)NC2CC2)s1 | nt | nt | 7.7 | -1.1 | nt | nt | nt | nt
CC(=O)Nc1cn(C(C)=O)c(C)n1 | -5.3 | 13.8 | 29.1* | -2.8 | nt | nt | 13.7 | 5.8
CCN(CC)CCOC(=O)c1ccc(NC(=O)C(C)NC(=O)C23CC4CC(CC(C4)C2)C3)cc1 (configuration not stated) | nt | nt | 6.4 | -0.2 | nt | nt | nt | nt
COc1ccccc1S(=O)(=O)Nc1ccc2cn[nH]c2c1 | nt | nt | 27.4* | -1.7 | nt | nt | 19.8 | 10.2
CC(C)Nc1ncnc2ccc(Br)cc12 | nt | nt | 38.2* | -2.1 | nt | nt | 35.9* | 20.9
COC(=O)Nc1ccc2c(c1)N(C(=O)CCN1CCN3CCCC3C1)c1ccccc1CC2 (configuration not stated) | -4.9 | -5.2 | 27.8* | -1.6 | nt | nt | 15.7 | 6.2
CCCSc1nc2c(cnn2-c2ccc(C)cc2)c(=O)[nH]1 | 1.8 | -1.6 | 2.2 | -2.9 | -4.5 | -7.1 | nt | nt
COc1ccc(C(=O)/C=C2/Sc3cc4c(cc3N2C)OCO4)cc1 | nt | nt | 3.2 | 0.0 | nt | nt | nt | nt
CCCNc1nc2c(c(=O)n(C)c(=O)n2C)n1Cc1ccc(F)cc1 | -0.6 | 5.1 | -6.2 | -2.2 | -3.5 | 29.9 | nt | nt
N#C/C(=C/c1ccc(-c2ccc(S(N)(=O)=O)cc2)o1)c1nc2ccccc2s1 | nt | nt | 28.4* | 0.0 | nt | nt | 40.8* | 51.6*
Cc1n[nH]c(C)c1N1C(=O)c2cccc3c(Br)ccc(c23)C1=O | nt | nt | 43.9* | -0.6 | -9.5 | 74.3* | 28.3* | 24.9
Nc1ccc2nc(-c3cccs3)[nH]c2c1 | nt | nt | 27.6* | -1.2 | -3.5 | -13.7 | 3.5 | 2.6
CCC(=O)N1CCN(CCN=CC2=C(O)CC(c3ccc(OC)cc3)CC2=O)CC1 (configuration not stated) | nt | nt | -1.3 | -1.1 | nt | nt | nt | nt
COc1cc(C(=O)O/N=C2\C=CC(=O)C(C)=C2)cc(OC)c1OC | 0.0 | 22.9 | 77.2* | -2.9 | -7.2 | 28.9 | 33.1* | 43.8*
CC1(C)C2CC=C(/C=N/NC(=O)c3ccc(O)cc3)C1C2 (configuration not stated) | nt | nt | 13.9 | 0.1 | nt | nt | nt | nt
CC(C)OC(=O)c1cccnc1SCC(=O)N(C)c1ccccc1 | 8.6 | 13.8 | 1.7 | -0.9 | -1.9 | -4.7 | nt | nt
Cc1ccc(NC(=O)/C=C/c2ccc([N+](=O)[O-])s2)c(C)c1 | nt | nt | 32.8* | 0.6 | nt | nt | 54.2* | 54.7*
CC(=O)c1c(C)[nH]c(C(=O)OCC(=O)Nc2ccc(Cl)cc2[N+](=O)[O-])c1C | nt | nt | 36.1* | -0.2 | nt | nt | 50.9* | 19.3
COc1ccc(C(NC(=O)C2CCCCC2)c2c(O)ccc3ccccc23)cc1 (configuration not stated) | nt | nt | 1.5 | -1.8 | nt | nt | nt | nt
CSc1nc(-c2ccccc2)nc(N2CCN(C)CC2)c1C(C)=O | -23.4 | 5.2 | -4.3 | -0.6 | -8.8 | 19.4 | nt | nt
CC(=O)Oc1ccc2cc(-c3nc4ccccc4n3C)c(=O)oc2c1 | -4.2 | 3.5 | 36.9* | 23.4* | 37.8* | 14.5 | 22.7 | 30.0*
COC(=O)/C(=C1/Oc2cc(C)oc(=O)c2S1)C(F)(F)F | 4.9 | 78.1* | 61.1* | -1.6 | nt | nt | 66.5* | 51.2*

Screening results: PubChem BioAssay, several laboratories
